# Results taken from ChEMBL document CHEMBL3988442, “University of Dundee, Small-Polar-MMV Screening Library” (2021).
# About 950 (1.4%) of roughly 69,000 compounds showed an effect of 50% or more. The full list was thinned out, with strong results kept by preference.
# Tested on: Mycobacterium tuberculosis
# Assay: Cornell M. t heat shock assay; further: in the data most compounds retested in dose-response had high values
# Type: functional, organism-based
# Set-up: dose or concentration left out as unconfirmed
row,Structure (SMILES),Percent Effect [%]
1,N#Cc1ccc(NCCNc2ccc(C(F)(F)F)cn2)nc1,51.52
2,COC[C@]1(O)CCN(Cc2c[nH]c(CC3CCCC3)n2)CC1(C)C,-12.53
3,CCNC(=O)Nc1ccc2c(ccn2CC(=O)N(CC)CC)c1,47.91
4,O=C(O)C(F)(F)F.O=C(c1cccc(F)c1)N1CCC2(CC1)CC(N1CCOCC1)C2,-0.407
5,CN1CCc2nc(C3CCCCN3Cc3ccccc3Cl)ncc2C1 (stereo not drawn),-4.117
6,O=C(O)C(F)(F)F.O=C(c1ccco1)N1C[C@@H]2OCCN(c3ncccn3)[C@@H]2C1,-4.269
7,O=C(O)C(F)(F)F.O=C(O)C(F)(F)F.O=C(c1c[nH]cn1)N1CCC(F)(F)C2(CCN(c3ccccn3)C2)C1 (stereo not drawn),6.804
8,Cc1ccccc1C(=O)N1C[C@@H]2OCCN(c3ncccn3)[C@@H]2C1.O=C(O)C(F)(F)F,-16.98
9,CN(C)C(=O)c1cn2cc(-c3ccccc3Cl)n(CC3CC3)c(=O)c2n1,22.72
10,CC(=O)N1CCCC1c1nnn2cc(Nc3ccccc3)ccc12.O=C(O)C(F)(F)F (stereo not drawn),86.99
11,Cc1ccc(-n2cc(CN3CCOCC3)c(-c3cccc(C)c3)n2)cc1,101.4
12,Cn1cc(CN2CCCC23CCN(C(=O)c2ccncc2)CC3)cn1.O=C(O)C(F)(F)F,-22.55
13,Cl.O=C1N(Cc2cccc(Cl)c2)CCC12CCCNC2 (stereo not drawn),-6.247
14,C1CN(CC2CC2)C(COCC2CC2)c2nnn(CC3CC3)c21.O=C(O)C(F)(F)F (stereo not drawn),-14.94
15,COc1ccc(CNCC(C)Oc2ccccn2)cc1.Cl (stereo not drawn),-11.53
16,CCn1c(CN(C)Cc2cnc(C)s2)nc2cc(F)ccc21,-9.437
17,O=C(c1ccoc1)N1CCn2cnc(COCC3CC3)c2C1,1.475
18,FC(F)(F)c1ccc2nc([C@H]3CCN(C4CCOCC4)C3)[nH]c2c1,5.789
19,CC(c1ccc(F)c(F)c1)N(C)CCS(=O)(=O)CCC(N)=O (stereo not drawn),53.46
20,CN(C)C(=O)CN1CCC2(CCN(CC3CC3)CC2)C1=O.O=C(O)C(F)(F)F,-28.35

row,Structure (SMILES),Percent Effect [%]
1,CN1CC[C@H]2[C@H](C[C@@H](CN3CCCC3)N2c2nccs2)C1.O=C(O)C(F)(F)F.O=C(O)C(F)(F)F.O=C(O)C(F)(F)F,17.76
2,CCS(=O)(=O)NC[C@]12COC[C@H]1CN(Cc1cccc(OC)c1)C2.O=C(O)C(F)(F)F,-11.48
3,O=C(O)C(F)(F)F.c1cnc(NCc2nnn3c2CN(Cc2ccsc2)CCC3)nc1,-34.33
4,Cn1cc(C[C@H]2[C@H](N3CCOCC3)CCN2C(=O)c2ccco2)cn1.O=C(O)C(F)(F)F,6.591
5,Cc1nn(C)c(Cl)c1C1CCCN1C(=O)c1ccc(C(N)=O)cn1 (stereo not drawn),-15.15
6,CC(C)NC(=O)c1cc2c(s1)CCN2C(=O)CN(C)C,-7.193
7,O=C(O)C(F)(F)F.O=C(c1ccco1)N1CCOCC2(C1)CN(c1cccnc1)C(=O)CO2 (stereo not drawn),-36.47
8,CC(NC(=O)c1cccc(CN2CCN(C)CC2)c1)c1ccccn1 (stereo not drawn),-15.12
9,Cl.c1nnc(Nc2cncc(C3CCCN3)n2)s1 (stereo not drawn),104.6
10,CC(=O)N1CCCC1c1nnn2cc(-c3ccncc3)ccc12.O=C(O)C(F)(F)F (stereo not drawn),8.291
11,COC(=O)Cn1c(=O)nc2n1C(=O)N(c1ccc(Br)cc1)C2,18.41
12,Cc1cc(C)cc(CNC(C)c2c(C)nn(C)c2C)c1 (stereo not drawn),-33.33
13,CC(C1CCN(Cc2c(Cl)cncc2Cl)CC1)N1CCOCC1 (stereo not drawn),-44.11
14,COc1cc(COCC2CCN(Cc3cccnc3)CC2)cc(OC)c1.O=C(O)C(=O)O,-22.42
15,O=C(Cc1ccsc1)N1CCC(n2nc(-c3ccco3)ccc2=O)CC1,50.48
16,NCC1CCC2(CCN(C(=O)c3ccccn3)CC2)CO1.O=C(O)C(F)(F)F.O=C(O)C(F)(F)F (stereo not drawn),3.829
17,Cc1noc(C2CCN(C(=O)CCc3ccccn3)CC2)n1,13.4
18,Cc1nc(N(C)C)nc2c1COCC21CCN(CC2CC2)C1.O=C(O)C(F)(F)F (stereo not drawn),4.702
19,CCc1cc(NCCc2cnccn2)n2nc(C)c(C)c2n1,78.14
20,O=C(c1cocn1)N1C[C@@H]2COC[C@]2(COc2cccnc2)C1,75.2

row,Structure (SMILES),Percent Effect [%]
1,O=C1C[C@H]2CC[C@@H](CN1)N2c1cc(-c2ccccc2F)nc2ccnn12,8.242
2,O=C1C[C@H]2CC[C@@H](CN1)N2C(=O)CCCc1ccc(Cl)cc1,-2.57
3,c1cc(-c2nc3c(c(NCCn4ccnn4)n2)CCNCC3)ccn1,-28.7
4,Cc1cc(NCc2cc(C)oc2C(F)(F)F)n2nc(C)cc2n1,56.47
5,COCCC(=O)NC1CCN(CC2(c3cccc(F)c3)CCCC2)CC1.Cl,23.79
6,CNC(=O)c1cn2cc(-c3ccccc3Cl)n(CC3CC3)c(=O)c2n1,12.71
7,COCC(=O)NCc1nn(CCN2CCCC2)c(=O)c2ccccc12,-7.005
8,COCCN1CCC2(CC1)CC(NCc1ccc(C)s1)c1ccccc12.O=C(O)C(F)(F)F.O=C(O)C(F)(F)F (stereo not drawn),1.76
9,Cn1cnc2c1CCN(CCCc1ccccc1)C2,8.155
10,O=C(CN1CCc2ccccc21)Nc1ccc(OC(F)F)cc1,99.06
11,CC(C)NC(=O)N1CCC2(CCC(=O)N2CCN2CCCC2)CC1.O=C(O)C(F)(F)F,-7.519
12,Cn1nc(COc2cccnc2)c2c1CCN(c1cnccn1)C2.O=CO.O=CO,1.293
13,O=C1N(Cc2ccc(F)c(F)c2)CCCC12CCN(C1CCCC1)C2 (stereo not drawn),48.94
14,CCN1CCC2(CC1)CC(NC(=O)c1c[nH]cn1)c1ccccc1O2 (stereo not drawn),11.74
15,Cc1ccc(-n2cccn2)cc1S(=O)(=O)N1C[C@@H]2CC[C@H](C1)N(C)C2,23.12
16,O=C(CCc1ccco1)Nc1cc(C(F)(F)F)c[nH]c1=O,-7.508
17,CCc1cc(NC2CCOCC2)n2nc(C)c(C)c2n1,-7.332
18,Cc1ccc(OCCN(C)Cc2nccn2C)c(C)c1,55.39
